Assay results reported in the supplement of paper PMC11732987, “Enantioselective OTUD7B fragment discovery through chemoproteomics screening and high-throughput optimisation” (Communications Chemistry, 2025).

How the values were obtained:
Assay in all cases: log2 ratio of Biotin-Ahx-Ub-VS probe labelling (fragment/DMSO); higher = less target engagement (more negative = stronger competition), active = hit call of the paper (q ≤ 0.05, log2 ratio ≤ -1)
Settings in all cases: compound concentration: 200 uM; treatment time: 3 h
USP34 = USP34 (UniProt Q70CQ2)
Sequence of USP34 (Q70CQ2 whole entry, the tested form may be a part): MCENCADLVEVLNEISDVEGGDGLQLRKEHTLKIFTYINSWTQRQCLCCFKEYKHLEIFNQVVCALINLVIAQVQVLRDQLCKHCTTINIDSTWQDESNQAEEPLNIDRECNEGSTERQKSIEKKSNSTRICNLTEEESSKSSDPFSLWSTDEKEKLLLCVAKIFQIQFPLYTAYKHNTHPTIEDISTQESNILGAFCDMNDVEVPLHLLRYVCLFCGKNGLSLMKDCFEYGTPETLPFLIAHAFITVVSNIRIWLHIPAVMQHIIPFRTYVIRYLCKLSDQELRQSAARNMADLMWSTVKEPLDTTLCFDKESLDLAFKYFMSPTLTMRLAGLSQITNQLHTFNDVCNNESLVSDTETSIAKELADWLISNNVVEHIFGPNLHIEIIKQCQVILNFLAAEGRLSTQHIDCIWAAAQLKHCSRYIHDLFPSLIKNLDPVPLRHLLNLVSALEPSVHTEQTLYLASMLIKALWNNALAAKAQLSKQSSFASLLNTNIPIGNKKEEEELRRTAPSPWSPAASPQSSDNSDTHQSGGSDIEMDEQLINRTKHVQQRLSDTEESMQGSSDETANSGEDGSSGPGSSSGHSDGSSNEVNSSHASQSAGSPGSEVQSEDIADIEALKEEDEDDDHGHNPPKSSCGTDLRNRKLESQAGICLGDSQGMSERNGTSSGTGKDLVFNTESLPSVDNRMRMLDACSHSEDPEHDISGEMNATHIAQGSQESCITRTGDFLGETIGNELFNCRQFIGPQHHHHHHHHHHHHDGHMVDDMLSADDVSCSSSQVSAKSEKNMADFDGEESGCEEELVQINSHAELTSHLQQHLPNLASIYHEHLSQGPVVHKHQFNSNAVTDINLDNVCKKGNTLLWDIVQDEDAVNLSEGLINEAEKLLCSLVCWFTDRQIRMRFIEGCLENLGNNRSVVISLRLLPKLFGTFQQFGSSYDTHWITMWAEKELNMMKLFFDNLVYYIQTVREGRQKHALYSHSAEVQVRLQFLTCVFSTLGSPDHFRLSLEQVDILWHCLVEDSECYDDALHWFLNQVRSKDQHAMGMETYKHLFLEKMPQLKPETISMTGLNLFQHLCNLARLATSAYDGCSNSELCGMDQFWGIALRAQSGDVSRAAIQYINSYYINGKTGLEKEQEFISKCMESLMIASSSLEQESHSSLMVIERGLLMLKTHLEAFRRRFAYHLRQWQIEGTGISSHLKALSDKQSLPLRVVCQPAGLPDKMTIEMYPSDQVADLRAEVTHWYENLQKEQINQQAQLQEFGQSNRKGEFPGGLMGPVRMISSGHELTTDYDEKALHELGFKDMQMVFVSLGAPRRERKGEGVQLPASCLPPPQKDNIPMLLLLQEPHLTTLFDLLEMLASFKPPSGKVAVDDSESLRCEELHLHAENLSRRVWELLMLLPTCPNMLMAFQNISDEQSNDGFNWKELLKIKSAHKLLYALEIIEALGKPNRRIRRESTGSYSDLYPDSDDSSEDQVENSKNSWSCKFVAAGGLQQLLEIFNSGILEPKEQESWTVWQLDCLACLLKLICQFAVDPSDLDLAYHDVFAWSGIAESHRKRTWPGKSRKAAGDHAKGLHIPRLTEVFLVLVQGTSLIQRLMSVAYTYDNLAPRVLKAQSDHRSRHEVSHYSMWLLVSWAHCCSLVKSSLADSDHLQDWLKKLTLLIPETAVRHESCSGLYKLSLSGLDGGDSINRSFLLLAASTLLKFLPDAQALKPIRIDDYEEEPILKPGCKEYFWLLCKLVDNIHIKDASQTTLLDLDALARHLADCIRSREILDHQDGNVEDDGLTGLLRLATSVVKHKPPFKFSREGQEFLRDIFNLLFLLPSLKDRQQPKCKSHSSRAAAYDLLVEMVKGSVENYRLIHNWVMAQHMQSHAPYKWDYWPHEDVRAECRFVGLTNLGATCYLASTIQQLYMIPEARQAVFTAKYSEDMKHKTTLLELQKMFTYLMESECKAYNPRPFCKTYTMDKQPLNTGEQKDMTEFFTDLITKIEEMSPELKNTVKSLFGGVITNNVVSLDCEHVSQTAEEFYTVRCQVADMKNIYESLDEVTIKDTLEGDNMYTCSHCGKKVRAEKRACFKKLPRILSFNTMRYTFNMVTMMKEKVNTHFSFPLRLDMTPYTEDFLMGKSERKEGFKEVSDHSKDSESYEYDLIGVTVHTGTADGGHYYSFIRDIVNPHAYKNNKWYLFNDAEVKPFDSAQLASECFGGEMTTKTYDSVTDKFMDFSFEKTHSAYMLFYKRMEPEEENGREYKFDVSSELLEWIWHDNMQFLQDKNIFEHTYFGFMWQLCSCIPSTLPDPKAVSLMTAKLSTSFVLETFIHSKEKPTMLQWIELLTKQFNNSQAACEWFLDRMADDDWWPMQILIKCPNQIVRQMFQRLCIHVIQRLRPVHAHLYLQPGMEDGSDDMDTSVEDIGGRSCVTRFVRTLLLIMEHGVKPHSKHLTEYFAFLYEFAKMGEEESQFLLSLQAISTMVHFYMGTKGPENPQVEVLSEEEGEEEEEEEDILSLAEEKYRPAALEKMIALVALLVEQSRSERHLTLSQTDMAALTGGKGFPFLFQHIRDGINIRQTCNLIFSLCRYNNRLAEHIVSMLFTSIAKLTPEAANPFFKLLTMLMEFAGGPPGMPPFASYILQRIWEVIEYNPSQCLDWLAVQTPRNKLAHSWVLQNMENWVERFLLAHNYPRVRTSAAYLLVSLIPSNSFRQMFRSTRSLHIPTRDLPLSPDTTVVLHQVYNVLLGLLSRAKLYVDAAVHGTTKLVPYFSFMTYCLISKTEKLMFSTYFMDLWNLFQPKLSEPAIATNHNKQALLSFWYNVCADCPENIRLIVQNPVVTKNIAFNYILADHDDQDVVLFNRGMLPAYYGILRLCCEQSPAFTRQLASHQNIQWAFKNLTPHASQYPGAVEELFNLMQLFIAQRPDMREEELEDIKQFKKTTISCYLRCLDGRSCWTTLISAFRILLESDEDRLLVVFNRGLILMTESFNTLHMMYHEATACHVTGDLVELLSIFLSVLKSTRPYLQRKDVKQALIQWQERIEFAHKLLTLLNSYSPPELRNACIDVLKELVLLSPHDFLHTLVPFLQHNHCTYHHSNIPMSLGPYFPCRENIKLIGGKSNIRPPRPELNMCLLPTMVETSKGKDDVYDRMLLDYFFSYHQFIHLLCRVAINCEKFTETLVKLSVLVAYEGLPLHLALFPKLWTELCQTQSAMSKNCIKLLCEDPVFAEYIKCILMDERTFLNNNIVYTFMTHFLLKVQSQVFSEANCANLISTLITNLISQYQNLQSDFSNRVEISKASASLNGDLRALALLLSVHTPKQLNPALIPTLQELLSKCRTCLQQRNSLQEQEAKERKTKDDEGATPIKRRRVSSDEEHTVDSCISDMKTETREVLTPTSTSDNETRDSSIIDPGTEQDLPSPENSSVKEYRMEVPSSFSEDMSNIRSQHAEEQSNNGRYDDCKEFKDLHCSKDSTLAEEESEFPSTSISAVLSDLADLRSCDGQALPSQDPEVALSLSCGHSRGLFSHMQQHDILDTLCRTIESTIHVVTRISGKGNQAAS
Outline: (§1)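 Fragment (200 µM) or vehicle was incubated for 3 h with triplicate HEK293T lysate samples of 495 µg, which were then treated with Biotin-Ahx-Ub-VS at 0.5 µM final for 1 h. Labelled DUBs were enriched on NeutrAvidin, digested with LysC and trypsin, and analysed by diaPASEF LC-MS/MS. Values are average log2 fragment/vehicle ratios from an unpaired t-test on global-median-normalised Spectronaut label-free quantities, using proteins with ≥2 unique peptides.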

USP36 = molecular target: T1, USP36 (UniProt Q9P275)
T1 sequence (whole entry): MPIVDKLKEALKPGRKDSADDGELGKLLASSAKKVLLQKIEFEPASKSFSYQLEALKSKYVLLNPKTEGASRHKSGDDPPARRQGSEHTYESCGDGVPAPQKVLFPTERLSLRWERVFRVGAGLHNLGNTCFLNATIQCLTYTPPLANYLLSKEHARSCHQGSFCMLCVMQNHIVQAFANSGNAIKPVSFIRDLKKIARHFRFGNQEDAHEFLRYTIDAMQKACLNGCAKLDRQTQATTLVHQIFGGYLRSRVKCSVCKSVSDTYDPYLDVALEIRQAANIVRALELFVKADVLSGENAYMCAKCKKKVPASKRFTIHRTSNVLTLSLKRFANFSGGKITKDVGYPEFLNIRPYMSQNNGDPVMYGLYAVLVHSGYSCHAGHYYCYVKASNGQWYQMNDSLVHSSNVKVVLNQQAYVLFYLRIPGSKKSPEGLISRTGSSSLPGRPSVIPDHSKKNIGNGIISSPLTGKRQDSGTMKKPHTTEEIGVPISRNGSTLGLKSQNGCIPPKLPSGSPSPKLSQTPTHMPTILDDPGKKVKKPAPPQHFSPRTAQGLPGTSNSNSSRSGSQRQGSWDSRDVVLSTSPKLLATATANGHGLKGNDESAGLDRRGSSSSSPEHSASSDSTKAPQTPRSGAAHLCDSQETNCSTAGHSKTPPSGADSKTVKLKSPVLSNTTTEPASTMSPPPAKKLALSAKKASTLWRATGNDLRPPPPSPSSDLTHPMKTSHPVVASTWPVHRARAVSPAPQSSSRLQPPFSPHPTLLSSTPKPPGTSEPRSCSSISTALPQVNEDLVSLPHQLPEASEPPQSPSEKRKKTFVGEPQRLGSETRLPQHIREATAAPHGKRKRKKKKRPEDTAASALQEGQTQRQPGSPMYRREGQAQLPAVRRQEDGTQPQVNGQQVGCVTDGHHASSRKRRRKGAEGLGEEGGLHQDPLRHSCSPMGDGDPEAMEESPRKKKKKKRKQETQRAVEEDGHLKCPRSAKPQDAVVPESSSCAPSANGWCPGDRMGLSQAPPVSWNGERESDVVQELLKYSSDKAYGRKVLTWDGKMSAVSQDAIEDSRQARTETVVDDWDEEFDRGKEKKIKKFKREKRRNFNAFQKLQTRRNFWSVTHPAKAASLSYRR
Outline: as §1

USP38 = molecular target: T2, USP38 (UniProt Q8NB14)
T2 sequence (whole entry): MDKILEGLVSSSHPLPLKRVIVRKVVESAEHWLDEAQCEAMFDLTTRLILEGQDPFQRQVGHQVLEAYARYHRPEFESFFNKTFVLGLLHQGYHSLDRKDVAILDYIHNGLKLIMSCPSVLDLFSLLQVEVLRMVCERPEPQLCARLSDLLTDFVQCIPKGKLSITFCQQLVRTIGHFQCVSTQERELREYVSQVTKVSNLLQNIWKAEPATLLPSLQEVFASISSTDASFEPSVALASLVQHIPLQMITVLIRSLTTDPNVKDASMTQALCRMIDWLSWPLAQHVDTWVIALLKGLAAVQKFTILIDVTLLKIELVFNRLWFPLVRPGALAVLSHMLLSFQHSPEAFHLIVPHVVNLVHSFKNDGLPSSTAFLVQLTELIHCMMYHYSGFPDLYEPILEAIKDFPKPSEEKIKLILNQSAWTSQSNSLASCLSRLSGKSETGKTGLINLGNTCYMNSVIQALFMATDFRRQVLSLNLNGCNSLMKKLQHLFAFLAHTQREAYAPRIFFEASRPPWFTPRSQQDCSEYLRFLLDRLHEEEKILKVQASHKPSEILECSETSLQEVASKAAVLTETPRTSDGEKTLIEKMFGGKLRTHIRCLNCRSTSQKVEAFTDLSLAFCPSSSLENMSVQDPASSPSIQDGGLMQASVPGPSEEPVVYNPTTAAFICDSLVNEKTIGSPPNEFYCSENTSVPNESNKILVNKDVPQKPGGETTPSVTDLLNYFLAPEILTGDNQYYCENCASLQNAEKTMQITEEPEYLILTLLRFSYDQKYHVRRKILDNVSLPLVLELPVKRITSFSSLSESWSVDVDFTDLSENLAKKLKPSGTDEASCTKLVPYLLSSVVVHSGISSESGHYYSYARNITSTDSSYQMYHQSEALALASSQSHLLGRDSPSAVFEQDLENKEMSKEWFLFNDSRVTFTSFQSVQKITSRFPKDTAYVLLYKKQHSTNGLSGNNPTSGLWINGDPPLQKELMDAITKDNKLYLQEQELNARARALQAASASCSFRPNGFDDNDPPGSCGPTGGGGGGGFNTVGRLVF
Outline: as §1

USP39 = molecular target: T3, USP39 (UniProt Q53GS9)
T3 sequence (whole entry): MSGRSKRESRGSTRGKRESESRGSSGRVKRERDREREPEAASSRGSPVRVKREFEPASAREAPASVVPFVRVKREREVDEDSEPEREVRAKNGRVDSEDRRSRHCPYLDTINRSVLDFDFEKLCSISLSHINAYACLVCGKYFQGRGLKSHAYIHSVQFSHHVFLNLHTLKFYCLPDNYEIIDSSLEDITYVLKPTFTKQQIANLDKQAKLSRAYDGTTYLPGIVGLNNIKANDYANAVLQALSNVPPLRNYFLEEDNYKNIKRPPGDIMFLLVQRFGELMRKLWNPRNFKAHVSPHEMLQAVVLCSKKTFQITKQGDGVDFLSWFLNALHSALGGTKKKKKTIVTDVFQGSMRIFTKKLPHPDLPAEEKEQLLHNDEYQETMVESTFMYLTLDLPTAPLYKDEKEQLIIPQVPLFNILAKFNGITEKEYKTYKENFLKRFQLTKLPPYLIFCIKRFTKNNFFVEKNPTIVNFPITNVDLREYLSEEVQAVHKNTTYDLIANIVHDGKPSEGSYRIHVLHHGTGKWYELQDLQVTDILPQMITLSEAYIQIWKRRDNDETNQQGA
Outline: as §1

USP4 = molecular target: T4, USP4 (UniProt Q13107)
T4 sequence (whole entry): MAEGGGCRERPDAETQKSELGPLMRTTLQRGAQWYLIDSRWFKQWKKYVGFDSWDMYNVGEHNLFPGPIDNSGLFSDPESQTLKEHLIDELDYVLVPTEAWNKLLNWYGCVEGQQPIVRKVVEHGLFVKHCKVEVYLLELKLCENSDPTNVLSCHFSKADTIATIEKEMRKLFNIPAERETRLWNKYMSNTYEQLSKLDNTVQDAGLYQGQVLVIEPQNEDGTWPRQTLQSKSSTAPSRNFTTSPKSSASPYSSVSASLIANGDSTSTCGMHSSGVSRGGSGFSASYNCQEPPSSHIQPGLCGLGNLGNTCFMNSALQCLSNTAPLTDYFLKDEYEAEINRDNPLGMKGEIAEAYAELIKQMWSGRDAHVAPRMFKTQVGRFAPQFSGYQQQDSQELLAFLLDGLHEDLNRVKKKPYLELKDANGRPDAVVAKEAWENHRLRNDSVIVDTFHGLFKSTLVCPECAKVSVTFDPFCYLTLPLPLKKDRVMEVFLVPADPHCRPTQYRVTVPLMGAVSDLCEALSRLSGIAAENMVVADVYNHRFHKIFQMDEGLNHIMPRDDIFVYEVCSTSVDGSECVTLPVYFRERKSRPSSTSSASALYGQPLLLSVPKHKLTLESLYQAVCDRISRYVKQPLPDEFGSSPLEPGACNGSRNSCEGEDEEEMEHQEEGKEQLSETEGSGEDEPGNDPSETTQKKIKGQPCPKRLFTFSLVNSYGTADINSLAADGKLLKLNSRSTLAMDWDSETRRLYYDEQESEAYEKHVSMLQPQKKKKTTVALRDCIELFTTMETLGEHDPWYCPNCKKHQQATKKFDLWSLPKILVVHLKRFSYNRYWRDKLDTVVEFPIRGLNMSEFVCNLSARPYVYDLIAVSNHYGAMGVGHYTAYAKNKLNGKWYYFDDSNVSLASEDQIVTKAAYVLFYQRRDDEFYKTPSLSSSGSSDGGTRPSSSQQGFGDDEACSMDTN
Outline: as §1

Measured: log2 ratio of Biotin-Ahx-Ub-VS probe labelling

O=C(CCl)NCc1noc(C2CC2)n1
inactive: USP34 -0.18 | USP36 -0.144 | USP38 -0.0158 | USP39 0.182 | USP4 0.00316
